Source: PubChem BioAssay AID1159580 (chemical genetic matrix, 2015)
Where “and” joins values, the source holds several entries; their conditions need not be identical. Identical values can stand only once. Among all 5,500 compounds or so, about 2,000 (36%) were called active. Roughly 18% stayed inconclusive and do not appear here. Rule as the data show it: active = normalized growth mostly below about 0.91 (no sharp cut-off); inconclusive = no clear call, values can overlap the other calls; inactive = mostly above about 0.92. The list shows a part of the results.

Experiment: chemical genetic growth profiling, strain panel (AID 1159580);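 also: tested at 20 µM; growth read once vehicle control cultures reached saturation at 30 °C; 1 = growth at the plate median or of vehicle wells; lower values mean less growth of the strain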
Settings: S. cerevisiae deletion strains, growth OD

Measured: normalized growth

COc1c(O)cc(O)cc1O
inactive: locus YAL021C, strain ccr4, active compounds read low 1.01 | locus YAL026C, strain drs2, active compounds read low 1.02 | locus YAL030W, strain snc1, active compounds read low 0.999 | locus YBL061C, strain skt5, active compounds read low 0.996 | locus YBR009C, strain hhf1, active compounds read low 1.02 | locus YBR021W, strain FUR4, active compounds read low 0.985 | locus YBR023C, strain chs3, active compounds read low 1.01 | locus YBR171W, strain sec66, active compounds read low 0.994 | locus YBR229C, strain ROT2, active compounds read low 1 | locus YBR231C, strain swc5, active compounds read low 1.01 | locus YBR279W, strain paf1, active compounds read low 1 | locus YCL011C, strain gbp2, active compounds read low 1.01 | locus YCL016C, strain dcc1, active compounds read low 1.01 | locus YCL029C, strain bik1, active compounds read low 1.02 | locus YCL061C, strain MRC1, active compounds read low 1 | locus YCL069W, strain vba3, active compounds read low 1 | locus YCR088W, strain abp1, active compounds read low 0.992 | locus YDL005C, strain med2, active compounds read low 0.983 | locus YDL035C, strain GPR1, active compounds read low 1.07 | locus YDL040C, strain nat1, active compounds read low 0.981 | locus YDL074C, strain BRE1, active compounds read low 1.06 | locus YDL101C, strain DUN1, active compounds read low 0.992 | locus YDL185W, strain tfp1, active compounds read low 0.978 | locus YDL192W, strain arf1, active compounds read low 1 | locus YDR001C, strain nth1, active compounds read low 1 | locus YDR069C, strain doa4, active compounds read low 1 | locus YDR101C, strain arx1, active compounds read low 1.04 | locus YDR137W, strain rgp1, active compounds read low 1.04 | locus YDR159W, strain sac3, active compounds read low 0.976 | locus YDR162C, strain NBP2, active compounds read low 1.06 | locus YDR195W, strain ref2 0.951 | locus YDR297W, strain sur2, active compounds read low 0.998 | locus YDR318W, strain mcm21, active compounds read low 1 | locus YDR334W, strain swr1, active compounds read low 0.994 | locus YDR335W, strain msn5, active compounds read low 1 | locus YDR388W, active compounds read low 0.997 | locus YDR392W, strain spt3, active compounds read low 1.01 | locus YDR502C, strain sam2, active compounds read low 0.998 | locus YEL003W, strain gim4, active compounds read low 1.02 | locus YEL037C, strain rad23, active compounds read low 1 | locus YEL061C, strain CIN8 (second series), active compounds read low 1.01 | locus YEL061C, strain CIN8, active compounds read low 1.01 | locus YER015W, strain faa2, active compounds read low 1 | locus YER016W, strain bim1, active compounds read low 0.996 | locus YER110C, active compounds read low 0.991 | locus YER111C, strain swi4, active compounds read low 0.989 | locus YER155C, strain BEM2 (second series), active compounds read low 1.02 | locus YER155C, strain BEM2, active compounds read low 0.989 | locus YER167W, strain BCK2, active compounds read low 1 | locus YFR010W, strain ubp6, active compounds read low 0.999 | locus YGL078C, strain dbp3, active compounds read low 0.969 | locus YGL086W, strain mad1, active compounds read low 1.01 | locus YGL167C, strain pmr1, active compounds read low 0.998 | locus YGL173C, strain kem1, active compounds read low 0.999 | locus YGL227W, strain vid30, active compounds read low 0.988 | locus YGL240W, strain doc1, active compounds read low 0.992 | locus YGL248W, strain PDE1, active compounds read low 0.996 | locus YGL253W, strain hxk2, active compounds read low 1.01 | locus YGR078C, strain PAC10, active compounds read low 1.02 | locus YGR135W, strain pre9, active compounds read low 0.972 | locus YGR252W, strain gcn5, active compounds read low 0.997 | locus YHR013C, strain ard1, active compounds read low 1.01 | locus YHR027C, strain rpn1, active compounds read low 0.988 | locus YHR030C, strain SLT2, active compounds read low 1.01 and 1.05 | locus YHR079C, strain IRE1 (second series), active compounds read low 0.997 | locus YHR079C, strain IRE1, active compounds read low 1.02 | locus YHR094C, strain hxt1, active compounds read low 1 | locus YHR129C, strain ARP1, active compounds read low 0.998 | locus YHR142W, strain chs7, active compounds read low 1.03 | locus YHR200W, strain rpn10, active compounds read low 0.984 | locus YIL066C, strain RNR3, active compounds read low 1 | locus YIL073C, strain SPO22, active compounds read low 1.05 | locus YIL125W, strain kgd1, active compounds read low 1 | locus YIR030C, strain dcg1, active compounds read low 1.01 | locus YJL092W, strain hpr5, active compounds read low 0.995 | locus YJL095W, strain BCK1 (second series), active compounds read low 1 | locus YJL095W, strain BCK1, active compounds read low 0.998 and 1.05 | locus YJL115W, strain asf1, active compounds read low 0.992 | locus YJL129C, strain trk1, active compounds read low 0.989 | locus YJL134W, strain LCB3, active compounds read low 0.997 | locus YJL154C, strain vps35, active compounds read low 0.995 | locus YJL164C, strain tpk1, active compounds read low 1.01 | locus YJL166W, strain qcr8, active compounds read low 1.05 | locus YJL168C, strain set2, active compounds read low 1 | locus YJL187C, strain SWE1 (second series), active compounds read low 0.997 | locus YJL187C, strain SWE1, active compounds read low 1 | locus YJR043C, strain POL32, active compounds read low 1.07
